Screens: PubChem BioAssay, Sanford-Burnham Center for Chemical Genomics
TROY NFkB inh – inhibitors of TROY-driven NF-kB signaling, primary screen, Q293 LMP1-TROYcd cells, NF-kB luciferase, uHTS; Q293 LMP1-TROYcd NF-kB luciferase reporter, 4 h; inhibition, % at 10 µM; hit rate 0.98% among 360,000; AID 1347056, 2019;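 active means compounds whose plate-normalised and pattern-corrected inhibition of the luciferase reporter signal at the single screening dose is 50% or more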
CF NFkB block – inhibitors of PAF-induced NF-kB signaling, primary screen, cell-based, GFP fluorescence, uHTS | KKLEB NF-kB-GFP reporter, GFP fluorescence overnight | inhibition, % at 5 µM | hit rate 0.86% among 360,000;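 active means at least 50% inhibition at 5 µM, scaled per plate between neutral and stimulator controls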;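 further: PAF is a Pseudomonas aeruginosa culture filtrate used as stimulus; plate controls were PAF-stimulated DMSO wells for no effect and unstimulated DMSO wells for full effect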
Peg3 prom inh – Peg3 promoter-driven luciferase inhibitors, primary screen, cell-based, HeLa, luciferase luminescence | inhibition, % at 20 µM | HeLa PEG-Prom luciferase reporter, overnight | hit rate 1.7% among 360,000;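 active means inhibition of at least 50% at 20 µM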
TWEAK-Fn14 inh – inhibitors of TWEAK-Fn14 signaling, primary screen, luciferase reporter cells, uHTS; TWEAK-stimulated Fn14 reporter cells, luciferase luminescence, 8 h; inhibition, % at 10 µM; hit rate 2% among 360,000; in the data active means inhibition above about 50%
HIF-2a inh – HIF-2a reporter inhibitors, primary screen, luminescence, 786-0 RCC cells; 786-0 RCC cells HIF-2a reporter, luciferase luminescence, overnight; inhibition, % at 18.8 µM; hit rate 0.72% among 360,000; AID 624352, 2012;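 active means inhibition of the luminescence signal of 40% or more relative to plate controls, in a single-dose primary screen at 18.75 µM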
KKLEB tox – cytotoxicity in KKLEB CF airway cells, primary screen, cytotoxicity control for CF NF-kB inhibitor project, cell-based, uHTS, fluorescence assay plates | KKLEB CF airway cells viability, ATPlite luminescence, overnight; stronger effect = lower value; cells stimulated with P. aeruginosa culture filtrate | hit rate 0.36% among 360,000 | activity change (cytotoxicity), % at 5 µM;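 active means corrected activity change at or below -50% at 5 µM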
Active calls of the source: *. Most compounds without a hit are left out; they make up all but 4% or so of the library.

What do the screens show for `Cc1ccccc1N1CCN(c2ncnc3scc(-c4cccs4)c23)CC1`?
TROY NFkB inh: 37; CF NFkB block: 17; Peg3 prom inh: 32; TWEAK-Fn14 inh: 36; HIF-2a inh: 16; KKLEB tox: -7

How did Cc1ccc(NCc2nnc(SCC(=O)c3ccc4c(c3)OCCO4)o2)c(C)c1 do in these assays?
TROY NFkB inh: 77*; CF NFkB block: 32; Peg3 prom inh: 4; TWEAK-Fn14 inh: 31; HIF-2a inh: 12; KKLEB tox: -23

What do the screens show for `Cc1cc(Br)ccc1NC(=O)CN(C)C(=O)c1cc(S(=O)(=O)N(C)C)ccc1N1CCCC1`?
TROY NFkB inh: -5; CF NFkB block: 4; Peg3 prom inh: 19; TWEAK-Fn14 inh: 88*; HIF-2a inh: 16; KKLEB tox: -2

What do the screens show for `Cc1ccc(S(=O)(=O)N(C)c2ccc(OCC(=O)Nc3nc4ccccc4s3)cc2)cc1`?
TROY NFkB inh: 24; CF NFkB block: -7; Peg3 prom inh: -20; TWEAK-Fn14 inh: 70*; HIF-2a inh: -33; KKLEB tox: 1

How did COc1ccc(N(CC(=O)Nc2ccc3c(c2)OCCO3)S(=O)(=O)c2c(C)noc2C)cc1 do in these assays?
TROY NFkB inh: 3; CF NFkB block: 8; Peg3 prom inh: -14; TWEAK-Fn14 inh: 65*; HIF-2a inh: 16; KKLEB tox: -2

Results for COC(=O)c1sccc1NC(=O)c1c(F)c(F)c(F)c(F)c1F ?
TROY NFkB inh: 8; CF NFkB block: -14; Peg3 prom inh: 67*; TWEAK-Fn14 inh: -13; HIF-2a inh: 37; KKLEB tox: 2

Results for CCCc1[nH]n(-c2nc3ccccc3s2)c(=O)c1C=NCCCOC ?
TROY NFkB inh: -19; CF NFkB block: -12; Peg3 prom inh: -8; TWEAK-Fn14 inh: -6; HIF-2a inh: -38; KKLEB tox: 6

How did Cc1ccc(S(=O)(=O)N2CCC(C(=O)NCCC3=CCCCC3)CC2)c(C)c1 do in these assays?
TROY NFkB inh: 6; CF NFkB block: 2; Peg3 prom inh: 22; TWEAK-Fn14 inh: -2; HIF-2a inh: 12; KKLEB tox: 13

Results for COc1ccc(S(=O)(=O)N2CCOCC2)cc1NC(=O)CCNC(=O)c1ccc([N+](=O)[O-])cc1 ?
TROY NFkB inh: -4; CF NFkB block: -15; Peg3 prom inh: 12; TWEAK-Fn14 inh: -9; HIF-2a inh: 11; KKLEB tox: 18

Results for Cc1ccc(C)c(NC(=S)NC(NC(=O)Cc2cccc3ccccc23)C(Cl)(Cl)Cl)c1 (configuration not stated) ?
TROY NFkB inh: 25; CF NFkB block: 71*; Peg3 prom inh: 94*; TWEAK-Fn14 inh: 33; HIF-2a inh: 17; KKLEB tox: -70*

What do the screens show for `COc1ccc(NC(=O)c2cc(C3CCCCN3C(=O)c3ccc(NC(C)=O)cc3)on2)c(C)c1` (configuration not stated)?
TROY NFkB inh: -8; CF NFkB block: -25; Peg3 prom inh: 8; TWEAK-Fn14 inh: -7; HIF-2a inh: 6; KKLEB tox: 10

Results for O=C(Nc1nnc(C2CC2)s1)c1ccc(Cl)c(S(=O)(=O)N2CCc3ccccc3C2)c1 ?
TROY NFkB inh: 56*; CF NFkB block: -11; Peg3 prom inh: 8; TWEAK-Fn14 inh: 50; HIF-2a inh: -25; KKLEB tox: -4

Results for Cc1oc2ccc(O)c(CN3CCOCC3)c2c1C(=O)c1ccc(Cl)cc1 ?
TROY NFkB inh: 6; CF NFkB block: 31; Peg3 prom inh: 19; TWEAK-Fn14 inh: 16; HIF-2a inh: 8; KKLEB tox: -11

How did O=C(O)c1ccc(COc2ccccc2Cl)cc1 do in these assays?
TROY NFkB inh: -55; CF NFkB block: -1; Peg3 prom inh: -90; TWEAK-Fn14 inh: 6; HIF-2a inh: -129; KKLEB tox: -4

Results for COc1ccc(OCC(O)CNCCOc2ccccc2OC)c(C(C)(C)C)c1 (configuration not stated) ?
TROY NFkB inh: 0; CF NFkB block: 12; Peg3 prom inh: 63*; TWEAK-Fn14 inh: 16; HIF-2a inh: 26; KKLEB tox: 2
